Compound activity deposited in PubChem by National Center for Advancing Translational Sciences (NCATS).
SMN2 splice enh – increases expression of the SMN2 splice variant | HEK293 SMN2-luciferase splicing reporter, luminescence, 30-36 h | AID 1458 | 2.8% of 210,000 active | Potency, µM (top dose mostly 46.1 µM), without a hit: at the highest dose activity change, positive = activation, actives largely listed as activators; further: % of control where 0% means no effect; nearly all actives have a fitted effect of over 55% in size
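HEK293 cells carry an SMN2 […]–luciferase reporter in which exon 7 inclusion puts luciferase in frame. Cells were plated 10-12 h before compound addition, then incubated 30-36 h at 37C. ONE-Glo luminescence was read; sodium butyrate at 4.5 mM final served as control.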
KinaseGlo FLuc – counter-screen: inhibitors of Kinase-Glo firefly luciferase | Q27757 | Kinase-Glo luciferase, ATP luminescence, 8 min | Potency, µM (highest dose often 38.3 µM), for inactives: at the top dose activity change, negative = inhibition, usual class: inhibitors | 0.28% of 200,000 active | AID 1379; further: on the % scale 0 is the no-effect control and ±100 the full control effect; nearly all actives have a fitted effect of over 60% in size
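Substrate mix (final 50 mM imidazole pH 7.2, 50 mM KCl, 7 mM MgCl2, 10 uM ATP, 0.01% Tween 20, 0.05% BSA) plus pin-tool compound, then Kinase-Glo detection mix; 8 min ambient, luminescence read.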
FLuc modulator – firefly luciferase modulation, counter-screen for miR-21 project. purified FLuc, Km substrates, luminescence inhibition. Potency, µM (titrated, usually from 57.5 µM), for the others: top-dose activity change, negative = inhibition, hits mostly inhibitors. 6.9% of 360,000 active;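 further: plate controls were vehicle for no effect and reference inhibitor for full effect; nearly all actives have a fitted effect of over 55% in size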
Target sequence (P08659 whole entry, looked up): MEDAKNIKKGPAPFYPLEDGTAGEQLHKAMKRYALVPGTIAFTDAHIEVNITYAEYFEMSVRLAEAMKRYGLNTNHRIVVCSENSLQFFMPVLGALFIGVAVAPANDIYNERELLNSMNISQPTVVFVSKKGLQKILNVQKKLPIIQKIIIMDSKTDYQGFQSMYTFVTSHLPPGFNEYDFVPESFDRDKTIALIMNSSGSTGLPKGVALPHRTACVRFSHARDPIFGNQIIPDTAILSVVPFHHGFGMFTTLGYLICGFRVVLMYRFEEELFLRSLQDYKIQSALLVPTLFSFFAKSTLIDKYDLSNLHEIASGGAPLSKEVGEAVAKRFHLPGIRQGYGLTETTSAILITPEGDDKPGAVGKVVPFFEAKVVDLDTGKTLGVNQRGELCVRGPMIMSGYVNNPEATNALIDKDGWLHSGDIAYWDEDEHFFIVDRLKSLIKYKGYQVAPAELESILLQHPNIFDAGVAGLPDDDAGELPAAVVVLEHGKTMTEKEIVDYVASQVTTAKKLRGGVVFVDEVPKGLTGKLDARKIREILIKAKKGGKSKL
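Purified P. pyralis luciferase, 10 nM final, with Km-level 10 uM D-luciferin and 10 uM ATP in 50 mM Tris acetate pH 7.5, 10 mM Mg acetate, 0.01% Tween-20, 0.05% BSA; 6-point qHTS titration about 60 µM downward; luminescence read.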
NPC1 promoter act – activators of NPC1 promoter | Huh7 NPC1 promoter luciferase reporter, 24 h | 2.4% of 320,000 active | AID 485313 | Potency, µM (top dose mostly 9.22 µM), for the others: at the top dose activation, usual class: activators; further: % of control where 0% means no effect; nearly all actives have a fitted effect of over 60% in size
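NPC1 promoter–luciferase Huh7 cells; 24 h compound; luminescence.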
ELG1 genotox – induces genotoxicity in HEK293T cells with luciferase-tagged ELG1; HEK293T ELG1-luciferase reporter, luminescence, 16 h; Potency, µM (doses to about 46 µM), for inactives: at the highest dose activity change, positive = activation, usual class: activators; 1.3% of 330,000 active; AID 504466; further: % of control where 0% means no effect; nearly all actives have a fitted effect of over 60% in size
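Step 1: seed 2,000 HEK293T ELG1-luciferase cells per well. Step 2: add compound or DMSO, incubate 16 hr at 37 °C. Step 3: ONE-Glo, 30 min at room temperature, read luminescence.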
Rab9 prom act – activators of Rab9 promoter; Huh7 Rab9 promoter-luciferase reporter, luminescence, 24 h; Potency, µM (top dose mostly 9.22 µM), for the others: at the highest dose activation, negative = inhibition, usual class: activators; 2.8% of 320,000 active; further: % of control where 0% means no effect; nearly all actives have a fitted effect of over 60% in size
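Luminescence from Amplite-detected luciferase (10 minutes, ambient) reports Rab9 promoter activation. Before that, stable Rab9-luciferase Huh7 cells (1500/well, reduced-serum OP-MEM I plus 10% FBS) were exposed to compound for 24 hours at 37C.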
An asterisk follows results filed as active; ? = inconclusive; / = no result given; [ ] = remark or other dose. A selection: hits, their analogues and other compounds. The true share with any hit is near 7.5%. The call rests on the fitted dose curve; in most records, active means well fitted curve in the direction sought with a large enough effect; inconclusive means small, poorly fitted or top-dose-only effect, or another doubt; inactive means no such curve, though single readings can be large; an effect the other way counts as inactive or inconclusive. Potency means the concentration at half of the fitted maximal effect.

SMILES	SMN2 splice enh	KinaseGlo FLuc	FLuc modulator	NPC1 promoter act	ELG1 genotox	Rab9 prom act
O=C(Cn1nnc(-c2ccccc2)n1)OCc1ccccc1	-3%	-6%	?	2%	-1%	0%
Cc1ccc(CNC(=O)CSc2ccsc2[N+](=O)[O-])cc1	?	0%	?	?	?	1.4µM*
O=C(NCc1ccco1)c1cnc2sccn2c1=O	2%	-2%	-2%	2%	-1%	-5%
COc1cccc(-c2cc(C(=O)Nc3nc4ccccc4s3)c3ccccc3n2)c1	-37%	-4%	17µM*	-3%	-4%	-4%
CC(C)COc1ccc(C(=O)Nc2onc3c2CCCC3)cc1	19%	/	0.34µM*	/	/	/
COc1ccc(NC(=O)Nc2cccc(C)n2)cc1	11µM*	-5%	8.5µM*	?	12µM*	?
Cc1cc(NC(=O)C(=O)c2c(C)[nH]c3ccccc23)no1	-22%	3%	5%	-3%	?	-11%
O=C1S/C(=C/c2ccc(N3CCOCC3)o2)C(=O)N1Cc1ccc(F)cc1	-17%	-6%	?	0%	1%	-4%
Cc1cc(C)c(Nc2nn3c(=O)c4cc5c(cc4nc3s2)OCO5)c(C)c1	-10%	/	?	/	/	/
CCCC(C(=O)O)n1c(O)c(C=C2N=c3ccccc3=N2)sc1=S (stereo unspecified)	/	/	?	-2%	-1%	3%
O=c1oc(CCO)cc2ccc(C#Cc3ccsc3)cc12	/	/	?	?	?	4µM*
C/C(=N\Nc1cc(Cl)nc(C)n1)c1ccccc1	31%	-3%	9.5µM*	?	9%	?
CCc1nnc(NC(=O)c2nc(SCc3ccc(F)cc3)ncc2Cl)s1	2%	/	12µM*	/	/	/
COc1cccc(C(=O)NC2=NCCS2)c1	2µM*	-19%	6µM*	1µM*	?	0.56µM*
CCn1cc(C(=O)NCc2ccccc2)c(=O)c2cc(S(=O)(=O)N3CCCCCC3)ccc21	3%	/	2%	/	/	/
C[C@H](NC(=O)[C@@H]1Cc2ccccc2CN1)C(=O)Nc1ccc2c(c1)OCCO2	/	/	-6%	-1%	8%	7%
Cc1ccc(S(=O)(=O)/N=C(/NNC(=O)c2cccc(Cl)c2)c2ccccc2)cc1	/	/	15µM*	?	16µM*	?
CCC(=O)N1CCN(c2nc3ccccc3s2)CC1	2%	-4%	17µM*	?	6%	3.2µM*
COc1ccc(CNc2nc3ccccc3n2C)c(OC)c1	/	-16%	12µM*	3.2µM*	?	2.5µM*
N#Cc1ccc2c(c1)C[C@]1(CCCCN3C(=O)c4ccccc4C3=O)Oc3cc(-c4ccccc4)oc(=O)c3[C@H]2O1	/	/	5%[11.5 µM]	1%[1.84 µM]	/	-1%[1.84 µM]
c1ccc2c(c1)Cc1cc3cc4c(cc3nc1-2)OCO4	0.5µM*	2.8µM*	/	/	/	/
O=C(NC(=S)NCC1COc2ccccc2O1)c1ccccc1 (stereo unspecified)	-33%	3%	?	0%	0%	0%
O=C(CN1CC(c2ccccc2)CC1=O)OCc1ccccc1F (stereo unspecified)	?	3%	12µM*	7%	0%	12%
CC(=O)Nc1cccc(NC(=O)c2csc(C)c2)c1	/	/	0%	-8%	2%	-7%
Clc1ccc(CCNc2nc3ccccc3s2)cc1	-2%	-2%	?	-1%	3%	3%
SMILES	SMN2 splice enh	KinaseGlo FLuc	FLuc modulator	NPC1 promoter act	ELG1 genotox	Rab9 prom act
Oc1ccc(Cl)cc1/C=C/c1ccc2cccc(O)c2n1	8%	3%	21µM*	-21%	?	-15%
O=C(COc1ccc(Cl)cc1Cl)N/N=C/c1cccnc1	/	/	-19%	2%	-1%	10%
Cc1ccc(CNC(=O)COC(=O)c2cc3c(s2)CCC(C)C3)cc1 (stereo unspecified)	/	/	10%	-2%	2%	-4%
CC(/C=N/NC(=O)c1cccnc1)=C\c1ccccc1	/	-10%	13µM*	?	?	?
COC(=O)C(C)NC(=O)c1ccc(C(C)(C)C)cc1 (stereo unspecified)	?	-4%	19µM*	21%	17%	22%
CCOc1ccc(C2=Nc3ccc(Br)cc3C(c3ccc(N4CCOCC4)cc3)=NN2)cc1	?	3%	24µM*	?	?	?
Cn1c(SCc2nc3ccccc3s2)nnc1-c1cccs1	-12%	-11%	?	18%	?	6%
Cc1ccc2c(c1)COc1c3ccc(C(=O)N[C@@H](CO)C(C)C)cc3nn1-2	/	/	6.7µM*	1.8µM*	?	3.5µM*
Cc1ccc(-c2nn(-c3ccccc3)cc2C2CC(c3cccs3)=NN2C(=O)CCC(=O)O)cc1 (stereo unspecified)	-14%	1%	0%	0%	4%	-1%
O=C(CC(=O)Nc1cccc(F)c1)Nc1cccc(F)c1	/	/	1%	5%	2%	4%
O=c1c(O)c(-c2ccccc2)oc2ccccc12	-36%	-3%	/	/	/	/
COc1cc(/C=C/c2cc(C(=O)O)c3ccccc3n2)ccc1OC(F)F	/	/	0.43µM*	3.2µM*	3%	3.2µM*
O=C(N/N=C/c1c[nH]c2ccccc12)c1cccc(O)c1	/	/	11µM*	0%	17%	-4%
COc1cccc(C(=O)NCCS(=O)(=O)NCCCc2ccccc2)c1	/	/	6%	0%	-1%	-2%
Cc1ccccc1-n1c(C)nnc1SCc1nc2ccccc2s1	2%	-3%	4.8µM*	15%	?	28%
Cc1cn2c(=O)cc(COc3ccc(Cl)cc3)nc2s1	6%	/	-6%	/	/	/
CCc1ccc2oc(=O)cc(CN3CCCCC3)c2c1	/	/	-2%	1%	4%	0%
O=[N+]([O-])c1cc(/C=N/O)ccc1Oc1ccccc1Cl	1%	1%	19µM*	9%	?	-4%[1.84 µM]
COc1ccccc1C(=O)Nc1nnc(-c2ccco2)s1	11µM*	2%	2.7µM*	0%	1.6µM*	?
CN(C(=O)c1ccco1)c1nnc(-c2ccc(F)cc2)s1	/	/	6.7µM*	2.2µM*	?	3.2µM*
Cc1ccc(-c2cn3c(=O)cc(C)[nH]c3n2)cc1	10µM*	-6%	0.85µM*	1.6µM*	?	0.79µM*
C/C(=N\NC(=O)c1ccccc1)c1ccc(-n2ccnc2)cc1	/	/	-19%	1%	1%	1%
O=C(Nc1nc(-c2ccc(Cl)s2)cs1)c1ccco1	?	-2%	15µM*	?	?	3.2µM*
